Screening results: PubChem BioAssay, National Center for Advancing Translational Sciences (NCATS)
Tau fibril ThT: inhibitors of human tau fibril formation, thioflavin T binding; actives 2.1% (n = 270,000); Potency, µM (doses to about 57.4 µM), for the others: top-dose activity, negative = inhibition, hits mostly inhibitors; recombinant tau K18 P301L, heparin-induced fibrillization, ThT fluorescence; note: potency is the fitted concentration of half-maximal effect; nearly all actives have a fitted effect of over 55% in size
Target sequence (P10636 561-689 P618L limits assumed): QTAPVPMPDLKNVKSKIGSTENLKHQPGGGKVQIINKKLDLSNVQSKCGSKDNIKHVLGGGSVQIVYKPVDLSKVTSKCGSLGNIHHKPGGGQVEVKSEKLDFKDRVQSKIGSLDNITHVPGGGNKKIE
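Aggregation was driven by heparin (20 uM final) acting on recombinant tau […] bearing P301L in 100 mM sodium acetate pH 7; fibrils were detected with Thioflavin T.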
Sfp inh: blocks B. subtilis Sfp PPTase activity; Q9F4F7; Biochemical Sfp PPTase activity, qHTS; Potency, µM, for inactives: largest response in the series, negative = inhibition, most hits filed as inhibitors; actives 3.5% (n = 310,000); AID 1490;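 note: the enzyme is Sfp with the accession as filed and its product quenches rhodamine fluorescence; potency is the fitted concentration of half-maximal effect; 0% = enzyme reaction without inhibitor and -100% = no enzyme wells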
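Reaction rates are the 30-min fluorescence difference (ex 525, em 598 nm) in wells containing 15 nM Sfp, 5 uM rhodamine-CoA and 12.5 uM BHQ-2-YbbR at pH 7.6 with 10 mM MgCl2.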
Tau fluor counter: counter-screen for tau fibril formation inhibitors. actives 0.93% (n = 280,000). AID 1463. tau K18 P301L (four-repeat tau fragment) Alexa594 fluorescence, heparin fibrillization. Potency, µM (top dose mostly 57.7 µM), for the others: top-dose activity change, negative = decrease; note: potency is the fitted concentration of half-maximal effect; nearly all actives have a fitted effect of over 55% in size
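Human K18 P301L tau (15 uM unlabeled plus 0.24 uM Alexa 594-labeled, final) in 100 mM sodium acetate pH 7 was mixed with compound and 20 uM heparin and incubated 6 hr at 37 C.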
FBPA coupling cs: coupling enzyme interference in Giardia aldolase counter-screen. coupling enzyme system counterscreen, AmpLite Red fluorescence. activity change, negative = inhibition, % at 58.2 µM, hits read low. actives 0.67% (n = 290,000). AID 2472; in the data active = activity change below about -30%
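Activity here indicates interference with the coupling reaction, not aldolase inhibition. Compounds at 57.5 uM final met coupling enzymes for 10 min at RT; substrate and AmpLite Red detection followed, with a 525/598 nm fluorescence read after 20 min.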
Tau fibril FP: tau fibrillization inhibition (FP); Potency, µM (highest dose often 57.7 µM), without a hit: at the top dose activity, negative = inhibition, actives largely listed as inhibitors; P10636; AID 1468; K18 P301L tau heparin fibrillization, Alexa594 FP, 6 h; actives 0.39% (n = 280,000); note: potency is the fitted concentration of half-maximal effect; nearly all actives have a fitted effect of over 55% in size
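Compound effects on tau fibrillization are measured by Alexa 594 fluorescence polarization (ex 555, em 632 nm). K18 P301L tau is used at 15 uM with 0.24 uM labeled tracer, and 20 uM heparin induces aggregation over 6 hr at 37 C.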
JMJD2E inh: inhibitors of human JMJD2E histone demethylase; actives 1.6% (n = 230,000); Potency, µM (top dose mostly 57.1 µM), for inactives: top-dose activity change, negative = inhibition, actives largely listed as inhibitors; B2RXH2; JMJD2E catalytic domain, FDH-coupled NADH fluorescence (FDH is formaldehyde dehydrogenase);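 note: potency is the fitted concentration of half-maximal effect; 0% = wells with enzyme and -100% = buffer wells without enzyme; nearly all actives have a fitted effect of over 50% in size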
Target sequence (B2RXH2 1-337 limits assumed): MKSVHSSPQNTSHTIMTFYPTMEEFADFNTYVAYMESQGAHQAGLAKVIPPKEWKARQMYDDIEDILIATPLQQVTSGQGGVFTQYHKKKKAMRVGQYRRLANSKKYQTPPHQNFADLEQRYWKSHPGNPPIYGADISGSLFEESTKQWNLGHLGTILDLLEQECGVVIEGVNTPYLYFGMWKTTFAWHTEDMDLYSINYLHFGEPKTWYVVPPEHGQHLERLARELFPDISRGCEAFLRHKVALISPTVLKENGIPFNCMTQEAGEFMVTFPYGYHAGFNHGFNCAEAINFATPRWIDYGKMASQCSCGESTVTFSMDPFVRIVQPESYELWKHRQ
Active calls of the source: *; [ ] = dose if it differs, or a comment. An excerpt weighted towards active compounds, which were near 5.3% of everything screened. Unless noted, calls come from the whole dose curve; as a rule, active = well fitted curve in the direction sought with a large enough effect; inconclusive = small, poorly fitted or top-dose-only effect, or another doubt; inactive = no such curve, though single readings can be large; an effect the other way counts as inactive or inconclusive. Unless noted, % is set by controls: 0 for no effect and ±100 for the full control effect.

For O=S(=O)(Nc1nccs1)c1cnc(Cl)c(Br)c1 the results were Tau fibril ThT 1%, Sfp inh 50µM*, Tau fluor counter 3%, FBPA coupling cs 7, Tau fibril FP -8% and JMJD2E inh -6%.
CCCCNC(=S)NCC(c1ccccc1)c1c[nH]c2ccccc12 (centres undefined) was read as Sfp inh 17% and FBPA coupling cs -5.
For CC[C@H](C)[C@H](NC(=O)[C@H](CCC(=O)O)NC(=O)CNC(=O)[C@@H](NC(=O)[C@@H]1CCCN1C(=O)[C@@H](NC(=O)[C@@H]1CCCN1C(=O)[C@@H]1CCCN1C(=O)[C@H](CC(N)=O)NC(=O)[C@H](CC(N)=O)NC(=O)[C@@H](NC(=O)[C@H](CCSC)NC(=O)[C@H](Cc1c[nH]c2ccccc12)NC(=O)CNC(=O)[C@@H](NC(=O)[C@H](CCC(N)=O)NC(=O)[C@@H](N)CCC(=O)O)[C@@H](C)CC)[C@@H](C)O)[C@@H](C)CC)C(C)C)C(=O)O the results were Sfp inh 5% and FBPA coupling cs 1.
Screening O=C(O)CCNc1cc(N2CCN(C(=O)c3ccco3)CC2)c2noc3c2c1C(=O)c1ccccc1-3 returned Sfp inh -23% and FBPA coupling cs -25.
`O=[N+]([O-])c1c(Nc2ccccn2)cc(Cl)c2nonc12` gave Sfp inh 7.9µM*, Tau fluor counter inconclusive, FBPA coupling cs -57*, Tau fibril FP inconclusive and JMJD2E inh 1µM*.
Screening O=C(OCn1ncc(Br)c(Br)c1=O)c1ccccc1Cl returned Tau fibril ThT 8.9µM*, Sfp inh -16%, Tau fluor counter -20%, FBPA coupling cs 5, Tau fibril FP inconclusive and JMJD2E inh 4%.
COc1cccc(NS(=O)(=O)c2ccc3[nH]c4c(c3c2)CCCCCC4)c1 was read as Tau fibril ThT -4%, Tau fluor counter 7.1µM*[quencher] and Tau fibril FP -1%.
For O=C(Nc1ccc(OC(F)F)c(Cl)c1)Nc1ccc2c(c1)OCO2 the results were Tau fibril ThT inconclusive, Sfp inh 0%, Tau fluor counter 5µM*[quencher], FBPA coupling cs 0, Tau fibril FP 13% and JMJD2E inh -5%.
Screening Cc1ccccc1OCC(=O)NCC(=O)N/N=C/c1cccc([N+](=O)[O-])c1 returned Tau fibril ThT -12%, Sfp inh 12%, Tau fluor counter -2%, FBPA coupling cs -2, Tau fibril FP 2% and JMJD2E inh 9%.
`COc1ccc(Cl)cc1NC(=S)N(CCCN1CCOCC1)Cc1cn(C)c2ccccc12` gave Tau fibril ThT -13%, Sfp inh 13µM*, Tau fluor counter inconclusive, FBPA coupling cs -5, Tau fibril FP 5% and JMJD2E inh -13%.
Screening O=c1cc(CO)oc(C(Nc2ccccn2)c2ccc(F)cc2)c1O (centres undefined) returned Tau fibril ThT inconclusive, Sfp inh 10µM*, Tau fluor counter -5%, FBPA coupling cs -9, Tau fibril FP -2% and JMJD2E inh inconclusive.
Screening COc1ccc(-c2cc(C3CCN(c4ccc(C(C)=O)cc4[N+](=O)[O-])CC3)[nH]n2)cc1 returned Tau fibril ThT 3.5µM*, Sfp inh -8%, Tau fluor counter inconclusive, FBPA coupling cs -4, Tau fibril FP -6% and JMJD2E inh -2%.
`CCNc1ncc2nc(C)c(=O)n(C3CC3)c2n1` gave Sfp inh 20% and FBPA coupling cs 1.
Screening Cc1ccc(/C=C2\SC(=S)N(C(Cc3ccccc3)C(=O)O)C2=O)cc1 (centres undefined) returned Tau fibril ThT inconclusive, Sfp inh -9%, Tau fluor counter 0%, FBPA coupling cs 1, Tau fibril FP -1% and JMJD2E inh -3%.
Cc1cccc(N2C(=O)N(Cc3ccc(C(C)(C)C)cc3)c3ccccc3S2(=O)=O)c1 was read as Tau fibril ThT -1%, Tau fluor counter -5% and Tau fibril FP -11%.
CC(C)c1nc(N2CCN(C(=O)c3ccco3)CC2)c(C#N)c2c1COC(C)(C)C2 was read as Sfp inh -4% and FBPA coupling cs -1.
Screening COc1ccccc1NC(=O)C1=C(C)Nc2ncnn2C1c1ccc[nH]1 (centres undefined) returned Tau fibril ThT -4%, Tau fluor counter -7% and Tau fibril FP -1%.
`COc1ccccc1CN(Cc1cc2cc(C)ccc2[nH]c1=O)Cc1nnnn1Cc1ccco1` gave Tau fibril ThT -14%, Sfp inh inconclusive, Tau fluor counter -2%, FBPA coupling cs 1, Tau fibril FP 6% and JMJD2E inh inconclusive.
Screening O=C(/C=C/c1ccc2c(c1)OCCCO2)c1ccc2ccccc2c1O returned Tau fibril ThT 3.2µM*, Sfp inh 40µM*, Tau fluor counter inconclusive, FBPA coupling cs -5, Tau fibril FP 0% and JMJD2E inh inconclusive.
Screening CNc1nc(C#N)nc(Nc2ccccc2)n1 returned FBPA coupling cs 0.
Screening COc1cccc(C(=O)N2CCN(C(=O)c3cccc4ccccc34)CC2)c1OC returned Tau fibril ThT -8%, Sfp inh 15%, Tau fluor counter -4%, FBPA coupling cs 1, Tau fibril FP 0% and JMJD2E inh 4%.
`Cc1ccccc1OCC(=O)NN1C(=O)C2C3C=CC(O3)C2C1=O` (centres undefined) gave Tau fibril ThT -8%, Sfp inh 50µM*, Tau fluor counter 4%, FBPA coupling cs 1, Tau fibril FP 7% and JMJD2E inh -2%.
Screening Cc1ccc(C(=O)/C=C/c2ccc3c(c2)OCCO3)c(O)c1 returned Tau fibril ThT 6.3µM*, Sfp inh -27%, Tau fluor counter -23%, FBPA coupling cs 0, Tau fibril FP 7% and JMJD2E inh -3%.
For Cc1nc(SCC(=O)O)c(C#N)c(-c2ccco2)c1C(=O)N(C)C the results were Tau fibril ThT -3%, Sfp inh -2%, Tau fluor counter 4%, FBPA coupling cs 0, Tau fibril FP 5% and JMJD2E inh -12%.
Screening COc1ccccc1C(OC(=O)c1cccs1)C(=O)NCc1ccco1 (centres undefined) returned Tau fibril ThT inconclusive, Sfp inh 50µM*, Tau fluor counter -14%, FBPA coupling cs 1, Tau fibril FP inconclusive and JMJD2E inh -8%.
O=C(NC(Cc1ccccc1)C(=O)O)/C(=C/c1ccc([N+](=O)[O-])cc1)NC(=O)c1ccc(Br)o1 (centres undefined) was read as Sfp inh 13% and FBPA coupling cs 9.
